The supplement of paper PMC8975748
Counter-ions that a name gives are not always drawn.

What follows are molecules tested on Saccharomyces cerevisiae BY4741 SeMeCo community (assay: z-score of subpopulation abundance vs DMSO median, subpopulation auxotrophic for HL; higher = larger share of this subpopulation than in DMSO controls). Conditions: 10 µM; 24 h; SM minimal medium; subpopulation (auxotrophy): HL.
Protocol: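 Fluorescent four-plasmid SeMeCo (self-establishing metabolically cooperating S. cerevisiae BY4741 community; plasmids pH-mRuby2, pL-mWasabi, pU-eCFP, pM-TagRFP657) was grown 24 h in minimal SM medium with each Selleck FDA-approved drug at 10 µM in 384-well plates. Cells were fixed and imaged by high-content confocal microscopy. For each auxotrophic subpopulation (and the prototroph), a z-score gives the deviation from the DMSO vehicle-control population median.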

In order of rising “z-score of subpopulation abundance” value:
1. COc1ccc2cc(CCC(C)=O)ccc2c1 [Nabumetone]  -1.5
2. Cc1ccccc1C(OCCN(C)C)c1ccccc1 (stereo not given) [Orphenadrine Citrate]  -1.07
3. COc1ccc(NS(=O)(=O)c2ccc(N)cc2)nn1 [Sulfamethoxypyridazine]  -1.05
4. CC(C)C(=O)c1c(C(C)C)nn2ccccc12 [Ibudilast]  -0.96
5. CCN(CC)CCOC(=O)c1ccc(N)cc1 [Procaine]  -0.79
6. Cc1ccc(-c2cc(C(F)(F)F)nn2-c2ccc(S(N)(=O)=O)cc2)cc1 [Celecoxib]  -0.61
7. NNc1nncc2ccccc12 [Hydralazine HCl]  -0.59
8. C[C@H]1COc2c(N3CCN(C)CC3)c(F)cc3c(=O)c(C(=O)O)cn1c23 [Levofloxacin]  -0.59
9. CC1=CC[C@@](O)(C(C)C)CC1 [Terpinen-4-ol]  -0.57
10. Cc1ncc([N+](=O)[O-])n1CCO [Metronidazole]  -0.42
11. CCN(CC)CCNC(=O)c1cc(Cl)c(N)cc1OC [Metoclopramide]  -0.39
12. Cn1c([N+](=O)[O-])cnc1COC(N)=O [Ronidazole]  -0.38
13. CN[C@@H]1[C@H](O[C@H]2[C@H](O[C@H]3[C@H](O)[C@@H](O)[C@H](N=C(N)N)[C@@H](O)[C@@H]3N=C(N)N)O[C@@H](C)[C@]2(O)C=O)O[C@@H](CO)[C@H](O)[C@H]1O [Streptomycin sulfate]  -0.36
14. CC[C@H]1OC(=O)[C@H](C)[C@@H](O[C@H]2C[C@@](C)(OC)[C@@H](O)[C@H](C)O2)[C@H](C)[C@@H](O[C@@H]2O[C@H](C)C[C@H](N(C)C)[C@H]2O)[C@](C)(O)C[C@@H](C)CN[C@H](C)[C@@H](O)[C@]1(C)O [Azathramycin]  -0.33
15. O=C(NCCN1CCOCC1)c1ccc(Cl)cc1  -0.31
16. C[C@@H]1CN(c2c(F)c(N)c3c(=O)c(C(=O)O)cn(C4CC4)c3c2F)C[C@H](C)N1 [Sparfloxacin]  -0.29
17. CC(=O)O[C@H]1C[C@@H]2CC[C@@H]3[C@H](CC[C@@]4(C)[C@H]3C[C@H]([N+]3(C)CCCCC3)[C@@H]4OC(C)=O)[C@@]2(C)C[C@@H]1N1CCCCC1 [Vecuronium Bromide]  -0.24
18. COc1cc2c(cc1OC)C(=O)C(CC1CCN(Cc3ccccc3)CC1)C2 (stereo not given) [Donepezil HCl]  -0.23
19. Cc1ccc(Nc2c(F)cccc2Cl)c(CC(=O)O)c1 [Lumiracoxib]  -0.22
20. CN1CCC[C@@H]1Cc1c[nH]c2ccc(CCS(=O)(=O)c3ccccc3)cc12 [Eletriptan HBr]  -0.15
21. CCn1cc(C(=O)O)c(=O)c2ccc(C)nc21 [Nalidixic acid]  -0.13
22. COC(=O)C1=C(C)NC(C)=C(C(=O)OCCN(C)Cc2ccccc2)C1c1cccc([N+](=O)[O-])c1 (stereo not given) [Nicardipine HCl]  -0.11
23. O=C1CCc2cc(OCCCCc3nnnn3C3CCCCC3)ccc2N1 [Cilostazol]  -0.05
24. C[C@H](NCc1ccc(OCc2cccc(F)c2)cc1)C(N)=O [Safinamide]  0.15
25. Cc1cc(-n2c(=O)[nH]c(=O)n(C)c2=O)ccc1Oc1ccc(SC(F)(F)F)cc1 [Toltrazuril]  0.24
26. CCC1(C)CC(=O)NC1=O (stereo not given) [Ethosuximide]  0.36
27. CC[C@H](C)C(=O)O[C@H]1C[C@H](O)C=C2C=C[C@H](C)[C@H](CC[C@@H](O)C[C@@H](O)CC(=O)O)[C@H]21 [Pravastatin sodium]  0.84
28. COC(=O)Nc1nc2cc(C(=O)c3ccc(F)cc3)ccc2[nH]1 [Flubendazole]  0.98
29. CC(C)COCC(CN(Cc1ccccc1)c1ccccc1)N1CCCC1 (stereo not given) [Bepridil hydrochloride]  1.07
30. COc1cc([C@@H]2c3cc4c(cc3[C@@H](O[C@@H]3O[C@@H]5CO[C@@H](c6cccs6)O[C@H]5[C@H](O)[C@H]3O)[C@H]3COC(=O)[C@H]23)OCO4)cc(OC)c1O [Teniposide]  1.18
31. C=C[C@H]1CN2CC[C@H]1C[C@@H]2[C@@H](O)c1ccnc2ccc(OC)cc12 [Quinidine sulfate]  1.36
32. COc1ccc(CC2c3cc(OC)c(OC)cc3CC[N+]2(C)CCC(=O)OCCCCCOC(=O)CC[N+]2(C)CCc3cc(OC)c(OC)cc3C2Cc2ccc(OC)c(OC)c2)cc1OC (stereo not given) [Atracurium Besylate]  1.4
33. CC(C(=O)O)c1cccc(C(=O)c2ccccc2)c1 (stereo not given) [Ketoprofen]  1.42
34. CN(C)C[C@@H]1CCn2cc(c3ccccc32)C2=C(C(=O)NC2=O)c2cn(c3ccccc23)CCO1  1.61
35. CO[C@@H]1[C@H](OC(=O)/C=C/C=C/C=C/C=C/C(=O)O)CC[C@]2(CO2)[C@H]1[C@@]1(C)O[C@@H]1CC=C(C)C [Fumagillin]  1.92
36. CC(=O)OC1CC2(C)C(CC(O)C3C4(C)CCC(O)C(C)C4CCC32C)C1=C(CCC=C(C)C)C(=O)O (stereo not given) [Fusidine]  2.33
37. Oc1c(Cl)cc(Cl)cc1Sc1cc(Cl)cc(Cl)c1O [Bithionol]  3.98
38. O=C([O-])CC(O)(CC(=O)[O-])C(=O)[O-].O=C([O-])CC(O)(CC(=O)[O-])C(=O)[O-].[Bi+3].[K+].[K+].[K+].[K+].[K+] [Bismuth Subcitrate Potassium]  4.34
39. C[C@@H](c1ncncc1F)[C@](O)(Cn1cncn1)c1ccc(F)cc1F [Voriconazole]  6.37
40. Clc1ccc(COC(Cn2ccnc2)c2ccc(Cl)cc2Cl)c(Cl)c1 (stereo not given) [Miconazole Nitrate]  9.42
